# Data as given in PubChem BioAssay (NCI).
# Compounds without any hit were thinned out: in the full panel of roughly 83,000, 20% have a hit.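 Method: cells in 96-well plates; compound added at one concentration; 48 h incubation; percent growth measured; values under 10 scored active.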 A number with no mark means an inactive call. Activity calls are given as the source filed them.
# Columns and labels:
# Experiment in all cases: NCI-60 one-dose screen, 48 h (100 = growth as untreated, 0 = no growth, -100 = all killed)
# [1] = system: DU-145 prostate; settings: 10 µM
# [2] = system: K-562 leukemia; settings: 10 µM
# [3] = system: MALME-3M melanoma; settings: 10 µM
# [4] = system: MDA-MB-231 breast; settings: 10 µM
# [5] = system: RXF 393 renal; settings: 10 µM
# [6] = system: SF-268 CNS; settings: 10 µM
# [7] = system: SF-295 CNS; settings: 10 µM
# [8] = system: SF-539 CNS; settings: 10 µM
# [9] = system: UACC-257 melanoma; settings: 10 µM
# [10] = system: M14 melanoma; settings: 10 µM
# [11] = system: HCT-15 colon; settings: 10 µM
# [12] = system: HT29 colon; settings: 10 µM
# [13] = system: SNB-75 CNS; settings: 10 µM
# [14] = system: SNB-19 CNS; settings: 10 µM
# [15] = system: U251 CNS; settings: 10 µM
# [16] = system: PC-3 prostate; settings: 10 µM
# [17] = system: SK-MEL-5 melanoma; settings: 10 µM
# [18] = system: UACC-62 melanoma; settings: 10 µM unless noted
# [19] = system: LOX IMVI melanoma; settings: 10 µM
# [20] = system: SK-MEL-28 melanoma; settings: 10 µM
SMILES,growth [1],growth [2],growth [3],growth [4],growth [5],growth [6],growth [7],growth [8],growth [9],growth [10],growth [11],growth [12],growth [13],growth [14],growth [15],growth [16],growth [17],growth [18],growth [19],growth [20] [%]
Cc1cc(O)ccc1O,114%,94.1%,101%,87.3%,112%,102%,129%,95.5%,99.5%,96.4%,108%,114%,114%,112%,107%,97.7%,88.6%,80.8%,92.5%,108
CCOC(=O)c1ccc(NC(=S)P(=O)(c2ccccc2)c2ccccc2)cc1,113%,56.2%,108%,109%,120%,94.5%,104%,106%,108%,97.7%,98.5%,111%,101%,106%,99.2%,80.1%,104%,99.4%,84.8%,106
Cn1cnc2nc(Cl)nc(Cl)c21,-24% (active),25.5%,55.6%,20.9%,30.6%,22.1%,16.3%,2.85% (active),60%,-15.6% (active),31.7%,-29.9% (active),47.9%,61.4%,14.2%,25.1%,16%,54.9%,18.1%,65.1
O=C(Nc1cccc(NC(=O)Nc2cc(C(F)(F)F)ccc2Cl)c1)Nc1cc(C(F)(F)F)ccc1Cl,30.8%,16.3%,2.44% (active),1.95% (active),32%,48.5%,-23.9% (active),34%,-4.1% (active),21.6%,20.3%,12.4%,16.1%,36.2%,-17.2% (active),1.7% (active),29.4%,19.5%,10.2%,34.4
COC(=O)Nc1nc2ccc(C(=O)c3ccc(F)cc3)cc2[nH]1,-31% (active),-37% (active),57.5%,26.5%,-41.2% (active),22.6%,-3.22% (active),-21.8% (active),-2.09% (active),15.6%,5.81% (active),7.47% (active),31%,33.5%,14.3%,2.25% (active),13.6%,36%,28.4%,54.2
O=C(O)CCCC(=O)O,99.8%,120%,83.8%,106%,99.5%,94.1%,110%,104%,87.9%,106%,101%,106%,85.7%,99.4%,94.3%,95.1%,102%,105%,95.3%,102
O=c1[nH]c(O)c(/C=C2/C=Nc3ccccc32)[nH]1,99.3%,86.1%,125%,89.6%,103%,82.1%,125%,91.5%,101%,99.4%,81.2%,95.3%,77.4%,104%,103%,83.4%,91.2%,95.7%,–,111
CCCCCCCCCCC(C)Br (stereo unspecified),113%,93.2%,104%,113%,103%,113%,94.9%,110%,101%,112%,104%,109%,97%,103%,103%,101%,102%,104%,94.3%,112
COc1cccc(/C=N/NC(=S)NC2CC3CCC2C3)c1O (stereo unspecified),56.6%,39.3%,35.9%,55.4%,51.5%,63.3%,15.9%,69.8%,73.6%,55.7%,26.8%,93.6%,5.33% (active),72.4%,42.2%,64.8%,67.8%,67.7%,44.2%,67.6
N#Cc1ccc(NC(=O)Nc2cccc(C#N)c2)cc1,116%,46.1%,121%,92.1%,99.3%,112%,89.3%,93.9%,89.2%,98.1%,67.4%,97.3%,97.8%,103%,91.8%,57.3%,81.8%,93.7%,91.6%,108
CC(=O)c1cc2c(cc1F)C(C)(C)CCC2(C)C,108%,96.2%,123%,103%,113%,95.4%,120%,96.2%,96.3%,98.9%,100%,106%,84.8%,102%,104%,95.6%,102%,97.1%,96%,107
O=C(O)COCC(=O)O,103%,116%,83.6%,106%,102%,92.6%,89.7%,104%,87.9%,111%,103%,105%,81.4%,108%,94.7%,97%,102%,111%,101%,98.3
Oc1ccc(Cc2ccccc2)c2cccnc12,28.9%,13.3%,-0.436% (active),31%,14.6%,20%,32.4%,11.8%,1.27% (active),-29.8% (active),29.2%,84.3%,21.3%,19.6%,12.6%,23.4%,3.49% (active),-14% (active),4.75% (active),32.2
COc1cc(/C=N\Nc2ccccc2)ccc1OC(=O)c1ccccc1,55.3%,12%,89.5%,86.3%,100%,57.5%,50.5%,24.4%,81.8%,60.2%,24.4%,72.5%,85.4%,108%,81.5%,49.8%,74.7%,24.4%,3.86% (active),87.6
C=CC(=O)OCCCCCCCC,102%,103%,108%,109%,120%,102%,104%,99.5%,96.7%,104%,95%,124%,91.2%,101%,98.8%,106%,110%,102%,101%,110
Cc1c(C(=O)O)c(=O)n(-c2ccccc2)n1C,118%,108%,163%,118%,119%,119%,91.4%,119%,93.8%,104%,107%,112%,109%,111%,115%,101%,113%,108%,99.5%,122
COc1cc2nc3cc([N+](=O)[O-])ccc3c(Cl)c2cc1OC,103%,98.8%,94.5%,99.4%,120%,99.8%,103%,96.4%,93.1%,96.6%,94.6%,105%,104%,106%,89.1%,90.9%,99.1%,74.8%,105%,108

SMILES,growth [1],growth [2],growth [3],growth [4],growth [5],growth [6],growth [7],growth [8],growth [9],growth [10],growth [11],growth [12],growth [13],growth [14],growth [15],growth [16],growth [17],growth [18],growth [19],growth [20] [%]
O=C1Cc2ccccc2C(=O)O1,129%,106%,122%,108%,114%,110%,107%,103%,91.9%,98.7%,110%,109%,95.8%,103%,104%,85.1%,105%,106%,102%,106
CC1CC(O)CC(C)(C)C1 (stereo unspecified),101%,110%,97.4%,105%,115%,91.9%,98.7%,95.2%,97.8%,108%,100%,99.9%,94%,104%,101%,94.8%,104%,92.4%,102%,112
Cc1ccc(C(O)C2CC2)cc1 (stereo unspecified),113%,98.6%,101%,105%,102%,108%,97%,96.7%,89.5%,109%,97.7%,104%,88.9%,96.7%,100%,94.5%,103%,98.8%,100%,106
c1cc2cccc3c4cccc5cccc(c(c1)c23)c54,115%,110%,119%,94.4%,106%,101%,118%,99%,125%,106%,99.9%,110%,88.5%,99.5%,120%,93.5%,102%,93.2%,97.7%,107
COc1ccccc1N=Nc1c(O)ccc2cc(S(=O)(=O)O)ccc12,111%,98.1%,109%,93.2%,104%,96.5%,94.2%,103%,95.8%,99.7%,107%,96.7%,69.6%,100%,99.5%,92.6%,103%,100%,100%,111
c1ccc2c(c1)Sc1ccccc1S2,108%,103%,101%,94.1%,99.5%,109%,101%,106%,99.9%,103%,105%,105%,89.6%,100%,93.4%,91.4%,101%,102%,98.2%,110
CCC/C=C(\C)C(C)(C#N)C(=O)OCC (stereo unspecified),124%,100%,107%,122%,105%,118%,112%,102%,86.2%,116%,113%,109%,87.8%,102%,102%,101%,103%,102%,99.9%,109
Cc1cccc(C(=O)N(C(C)C)C(C)C)c1,103%,104%,95.5%,109%,107%,99%,90.4%,96.3%,87.3%,96.1%,96.7%,92.8%,95%,99.6%,92.5%,92.8%,95.3%,96.5%,96.1%,103
CCCOC(=O)C(O)c1ccccc1 (stereo unspecified),113%,129%,96.8%,90%,111%,99.7%,109%,101%,108%,93.8%,97.5%,103%,96.7%,107%,115%,101%,104%,98.2%,104%,116
CC1OC(Oc2c(-c3ccc(O)c(O)c3)oc3cc(O)cc(O)c3c2=O)C(O)C(O)C1O (stereo unspecified),109%,103%,110%,107%,110%,104%,105%,110%,104%,106%,113%,107%,96.5%,105%,104%,95.5%,91.8%,103%,–,105
CCN=c1cc2sc3cc(NCC)c(C)cc3nc-2cc1C,-18.9% (active),11.8%,-30.9% (active),2.51% (active),74.7%,-11.3% (active),-72.4% (active),-9.62% (active),6.74% (active),21.4%,8.95% (active),16.7%,52%,4.67% (active),10.7%,3.93% (active),-56.9% (active),61.3%,2.17% (active),60.4
N#CC1(Nc2ccc3c4c(cccc24)CC3)CCCCC1,103%,89.7%,93.1%,99.8%,89.8%,97%,98.8%,108%,92.9%,113%,106%,89.1%,78.6%,107%,99.8%,90.8%,91.6%,106%,97.6%,103
Cc1ncc(C#N)c(N)n1,114%,120%,93.8%,98.9%,89.6%,107%,98%,105%,106%,95.9%,100%,112%,77.8%,102%,100%,90%,89.9%,99.7%,–,102
CNS(=O)(=O)c1ccc(Cl)c(Cl)c1,111%,99.5%,111%,98.2%,99.7%,96.1%,101%,91.7%,124%,98.5%,99.9%,106%,87.8%,106%,99.3%,113%,96.7%,86.6%,102%,119
CCCCNC1(C#N)CCN(Cc2ccccc2)CC1,135%,114%,94.7%,104%,107%,129%,97.2%,99.8%,107%,76.6%,108%,106%,84.2%,91.1%,101%,96.1%,107%,95%,–,102
CC1CC(O)C2C3(C)CCCC2(COC3=O)C12CCC1(CCOC1=O)O2 (stereo unspecified),105%,127%,116%,126%,114%,107%,131%,101%,114%,96.8%,102%,109%,96.4%,108%,102%,94%,111%,114%,107%,111
